# Rows were chosen to be rich in hits. Some 2.3% of all compounds tested hit in one or more screens of this group.
# USP1 inh = USP1/UAF1 (human) deubiquitinase inhibition; O94782; recombinant USP1/UAF1, Ub-Rhodamine cleavage fluorescence; Potency, µM (titrated, usually from 57.1 µM), inactives show at the highest dose activity change, negative = inhibition, usual class: inhibitors; actives 0.23% (n = 390,000); note: potency is the fitted concentration of half-maximal effect; nearly all actives have a fitted effect of over 60% in size
# Target sequence (O94782 whole entry, looked up): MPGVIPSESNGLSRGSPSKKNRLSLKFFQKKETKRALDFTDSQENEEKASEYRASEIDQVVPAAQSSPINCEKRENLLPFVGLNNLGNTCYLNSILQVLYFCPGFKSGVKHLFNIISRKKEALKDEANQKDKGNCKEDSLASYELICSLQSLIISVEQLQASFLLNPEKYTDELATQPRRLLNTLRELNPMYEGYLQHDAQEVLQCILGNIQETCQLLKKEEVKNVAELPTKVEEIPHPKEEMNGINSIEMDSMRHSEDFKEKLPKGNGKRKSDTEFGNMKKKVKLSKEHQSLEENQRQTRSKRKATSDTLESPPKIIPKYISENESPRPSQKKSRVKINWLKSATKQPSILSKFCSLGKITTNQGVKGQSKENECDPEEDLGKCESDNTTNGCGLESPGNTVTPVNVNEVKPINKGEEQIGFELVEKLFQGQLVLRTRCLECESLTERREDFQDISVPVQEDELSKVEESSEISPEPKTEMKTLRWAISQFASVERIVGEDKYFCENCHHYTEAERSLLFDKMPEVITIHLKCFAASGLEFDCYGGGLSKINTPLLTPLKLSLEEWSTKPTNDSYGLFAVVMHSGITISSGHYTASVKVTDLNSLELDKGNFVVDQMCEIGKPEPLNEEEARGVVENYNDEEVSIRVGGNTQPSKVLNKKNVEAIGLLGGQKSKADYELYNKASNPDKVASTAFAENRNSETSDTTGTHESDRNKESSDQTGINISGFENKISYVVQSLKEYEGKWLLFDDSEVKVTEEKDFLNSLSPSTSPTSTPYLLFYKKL
#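 1 nM enzyme complex + cpd, 15 min RT; start with Ub-Rho 150nM final; kinetic fluorescence ex 480/em 540, 6 reads q60 s. Buffer 50mM HEPES pH 7.8, 0.5mM EDTA, 0.1 mg/ml BSA, 1mM TCEP, 0.01% Tween-20.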
# Tau FP inhib = blocks human tau fibril formation measured by polarization. K18 P301L tau heparin fibrillization, Alexa594 FP, 6 h. P10636. Potency, µM (series often up to 57.7 µM), without a hit: at the top dose activity, negative = inhibition, hits mostly inhibitors. AID 1468. actives 0.39% (n = 280,000); note: potency is the fitted concentration of half-maximal effect; nearly all actives have a fitted effect of over 55% in size
#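 Human K18 P301L fragment (15 uM unlabeled plus 0.24 uM Alexa 594-labeled) in 100 mM sodium acetate pH 7 with compound, aggregation induced by 20 uM heparin for 6 hr at 37 C. ThT (30 uM) added for 1 hr, then Alexa 594 FP read.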
# Tau fibril ThT = tau fibrillization inhibition (ThT binding) | P10636 | recombinant tau K18 P301L, heparin-induced fibrillization, ThT fluorescence | Potency, µM (series often up to 57.4 µM), without a hit: at the top dose activity, negative = inhibition, most hits filed as inhibitors | actives 2.1% (n = 270,000); note: potency is the fitted concentration of half-maximal effect; nearly all actives have a fitted effect of over 55% in size
#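 Tau K18 P301L fragment (15 uM unlabeled plus 0.24 uM Alexa 594-labeled) in 100 mM sodium acetate pH 7 with compound, fibrillization induced by 20 uM heparin for 6 hr at 37 C. Thioflavin T (30 uM) added, fluorescence read after 1 hr (ex 450, em 510 nm).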
# Coupling enz = coupling enzyme interference in Giardia aldolase counter-screen. coupling enzyme system counterscreen, AmpLite Red fluorescence. activity change, negative = inhibition, % at 58.2 µM, hits read low. actives 0.67% (n = 290,000); in the data active = activity change below about -30%
#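 Compounds tested against the coupling enzymes alone at 57.5 uM final; readout was AmpLite Red fluorescence (525/598 nm) after 20 min at RT.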
# Tau fluor counter = counter-screen for tau fibril formation inhibitors; tau K18 P301L (four-repeat tau fragment) Alexa594 fluorescence, heparin fibrillization; Potency, µM (highest dose often 57.7 µM), inactives show at the highest dose activity change, negative = decrease; actives 0.93% (n = 280,000); note: potency is the fitted concentration of half-maximal effect; nearly all actives have a fitted effect of over 55% in size
#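 Human K18 P301L tau (15 uM unlabeled plus 0.24 uM Alexa 594-labeled, final) in 100 mM sodium acetate pH 7 was mixed with compound and 20 uM heparin and incubated 6 hr at 37 C.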
# * marks the source's active call; other numbers are inactive results; u = inconclusive; x = no result shown; ! = repeats disagree; [ ] = dose if it differs, or a comment. Unless noted, calls come from the whole dose curve; as a rule, active = well fitted curve in the direction sought with a large enough effect; inconclusive = small, poorly fitted or top-dose-only effect, or another doubt; inactive = no such curve, though single readings can be large; an effect the other way counts as inactive or inconclusive. % is set by controls: 0 for no effect and ±100 for the full control effect.
SMILES,USP1 inh,Tau FP inhib,Tau fibril ThT,Coupling enz,Tau fluor counter
Cc1cccc(OCCSc2nnc(-c3cccs3)o2)c1,-19.0%,-6.1%,u,x,-22.8%
Cc1ccc(NC(=O)Cn2c(=O)ccc3cc(S(=O)(=O)N4CCCC4)ccc32)cc1C,-14.3%,-9.3%,-9.8%,x,-16.9%
O=C(Nc1ccccc1OCc1cc(=O)n2ccccc2n1)Nc1ccccc1C(F)(F)F,-16.1%,-11.7%,-11.4%,x,-7.7%
O=C(Nc1cccc(S(=O)(=O)N2CCCCCC2)c1)c1cc(=O)c2ccccc2o1,-12.7%,u,-9.4%,-2.9,14.1µM*[quencher]
Cc1ccc(C)c(N2CCN(S(=O)(=O)c3cc(Br)cc4c3N(C(=O)C3CC3)CC4)CC2)c1,u,-3.8%,-11.6%,x,-19.7%
COc1ccccc1N=Nc1nc(-c2ccccc2)c(-c2ccccc2)[nH]1,-22.4%,3.2%,3.55µM*,0.9,u
CCCCN(CCCNC(=O)CN1N=C(c2ccc(C)cc2)CCC1=O)c1ccccc1,-34.7%,-5.8%,u,x,u
CCC(NC(=O)NCc1ccccc1)(C(F)(F)F)C(F)(F)F,-10.2%,u,-3.3%,-0.1,-2.8%
COC(=O)C(C)CCCC(C)CCCC(C)CCCC(C)C (configuration not stated),x,x,x,0.9,x
Cc1ccc(C)c(N2CCN(S(=O)(=O)c3ccc(-c4coc(C)n4)cc3)CC2)c1,-26.1%,2.6%,3.1%,x,-17.8%
Cc1[nH][nH]c(=O)c1C(c1ccc(-c2ccc(Cl)c(C(=O)O)c2)o1)c1c(C)[nH][nH]c1=O,u,u,10µM*,-48.4*,-15.6%
CCOc1cc(/C=C2\N=C(SC)SC2=O)cc([N+](=O)[O-])c1OC(C)=O,-18.3%,-11.0%,3.55µM*,-0.3,u
Cc1ccc(N2C(=O)C(CC(=O)Nc3ccc(F)cc3)N(Cc3ccc4c(c3)OCO4)C2=O)cc1 (configuration not stated),-29.4%,-12.6%,1.7%,x,u
CCCCn1c(SCC(=O)NCc2ccccc2)nc2ccc(N3CCOCC3)cc2c1=O,-9.7%,8.2%,-13.5%,-37.5*,-8.9%
Cc1[nH]c2ccccc2c1/C=N/NC(=O)C1CC1(c1ccccc1)c1ccccc1 (configuration not stated),-0.9%,-5.2%,u,-3.7,5.01µM*[quencher]
CCOC(=O)c1cc(-c2ccc(OC)cc2)n(CCC(=O)Nc2nc3ccc(OCC)cc3s2)c1C,-4.8%,0.1%,-16.9%,x,u
O=C(NC1CCCCCC1)C1CCN(C(=O)N2CCOc3ccccc32)CC1,-15.2%,u,10.5%,x,7.08µM*[quencher]
CC(=O)c1cccc(NC(=O)CN2C(=O)c3ccccc3Sc3ncccc32)c1,-20.8%,-10.2%,1.3%,x,-6.7%
Cc1ccc2c(c1)c1ccc3c(c1n2C)C(=O)C=CC3=O,-22.5%,u,x,-12.2,0.891µM*[quencher]
CC(C)(C)OC(=O)[C@H](Cc1ccccc1)NC(=O)c1[nH]cnc1C(=O)Nc1cccc(Cl)c1,-18.4%,22.4µM*,16.2%,-3.1,u
Cc1cc(S(=O)(=O)Nc2ccc(O)c(Sc3nc4ccccc4s3)c2)ccc1Cl,-13.1%,u,u,x,10µM*[quencher]
O=C1CSC(=S)N1/N=C/c1ccc(O)c(O)c1O,u,7.08µM*,3.55µM*,-59.1*,u
O=C1CCN(CCc2ccccc2)CCN1CCSc1ccccc1,-31.1%,x,x,0.3,x
CCOC(=O)c1ccc(Nc2nc3ccccc3nc2NS(=O)(=O)c2ccc(Cl)cc2)cc1,u,11.0%,-14.3%,x,-22.3%
O=C(c1cccc([N+](=O)[O-])c1)N1c2nc(-c3ccco3)nn2C2(CCCCC2)[C@@H]2CCCC[C@@H]21,-14.3%,0.5%,-3.5%,x,-26.3%
SMILES,USP1 inh,Tau FP inhib,Tau fibril ThT,Coupling enz,Tau fluor counter
CC(Cc1ccc(O)c(O)c1)C(C)Cc1ccc(O)c(O)c1 (configuration not stated),-33.8%,-2.4%,u,-14.1,15.8µM*[quencher]
COc1ccc2[nH]cc(CCNc3ncncc3-c3ccccc3Cl)c2c1,x,x,x,-1.3,x
O=C(Nc1cccc(F)c1)c1ccc2snnc2c1,-29.5%,-4.3%,-10.2%,x,-18.5%
Cc1cccc(C)c1NC(=O)Cn1c(=O)cc(C)c2c(C)nn(-c3cccc(Cl)c3C)c21,-19.2%,-1.3%,0.8%,x,1.2%
O=C(NCCn1cc(SCc2ccc(F)cc2)c2ccccc21)c1c(F)cccc1F,u,-1.6%,u,-38.8*,u
COc1ccc(C2c3c(-c4ccccc4O)n[nH]c3C(=O)N2Cc2ccco2)cc1 (configuration not stated),-19.9%,-4.3%,-0.3%,0.7,u
N#Cc1c(Cl)nsc1NN,-25.6%,u,7.94µM*,0.1,2.51µM*[quencher]
O=C(O)c1cc(N/N=C/C=C/c2ccccc2[N+](=O)[O-])ccc1Cl,-8.0%,-2.8%,3.55µM*,5.0,u
CN(C)c1ncc2nc(-c3cccs3)c(=O)n(CCC#N)c2n1,x,x,x,0.4,x
O=C(CNc1cccc2ccccc12)N/N=C/c1ccc[nH]1,-13.9%,19.2%,u,1.4,-26.0%
O=C(Nc1ccccc1)Nc1cc(Cl)cc(Cl)c1,-25.3%,11.2µM*,u,1.2,u
COc1ccc(N2C(=O)/C(=C\c3ccco3)N=C2SCC(=O)NC(C)C)cc1Cl,-12.8%,u,u,0.5,-25.5%
COC(=O)c1ccc(-c2nc3cc(N)ccc3o2)cc1,-25.2%,13.4%,5.01µM*,-0.4,-17.5%
Cn1c2c(c(=O)n(C)c1=O)C1(C(=O)Nc3ccccc31)C(C#N)=C(N)O2 (configuration not stated),-8.6%,u,14.1µM*,-54.2*,-22.5%
O=[N+]([O-])c1c(NCCCO)cc(Sc2nc3ccccc3s2)c2nonc12,u,-20.8%,2.24µM*,0.2,u
CC1=NN(c2ccccc2)C(=O)C1=Cc1ccccc1,-23.8%,x,x,x,x
COc1ccc(OC)c(NC2=C(c3ccccc3)C(=O)c3ccccc32)c1,-26.9%,7.6%,14.1µM*,x,u
CCOC(=O)c1c2c(c(=S)n(-c3ccccc3)c1N)CCC2,-21.9%,u,25.1µM*,-19.4,u
CCCS(=O)(=O)N1CC(=O)N(c2ccc(Cl)cc2C)C(C)(C(=O)NC2CCCC2)C1 (configuration not stated),u,1.2%,8.9%,x,6.2%
CCc1ccc(NC(=O)Cc2c(C(=O)O)c(C)cn2C)cc1,-9.3%,5.8%,-5.8%,x,-11.7%
CC(Oc1ccc(F)cc1)C(=O)NCC1(N(C)C)CCCCC1 (configuration not stated),12.5%,-1.3%,5.8%,x,-2.1%
COc1cccc(OCCSc2nnc3sc4ccccc4n23)c1,6.0%,13.1%,u,-41.6*,-8.3%
CC1=NN(c2ccccc2)C(=O)C1N=Nc1ccc(N)cc1 (configuration not stated),-8.8%,-10.8%,11.2µM*,-18.3,15.8µM*[quencher]
CCc1cc(=O)[nH]c(SCc2nc(-c3ccc(C(F)(F)F)cc3)no2)n1,-1.8%,-1.7%,u,x,-3.7%
Cc1ccc(O)c(NC(=O)COCc2cc(-c3ccco3)on2)c1,0.2%,9.6%,-15.7%,x,-23.3%
COc1ccc(C(=O)CSC#N)cc1OC,-3.6%,u,15.8µM*,1.2,-9.1%

# Source: PubChem (National Center for Advancing Translational Sciences (NCATS))
